From the supplement of paper PMC11732987, “Enantioselective OTUD7B fragment discovery through chemoproteomics screening and high-throughput optimisation” (Communications Chemistry, 2025)

Columns and labels:
Experiment in all cases: log2 ratio of Biotin-Ahx-Ub-VS probe labelling (fragment/DMSO); higher = less target engagement (more negative = stronger competition), active = hit call of the paper (q ≤ 0.05, log2 ratio ≤ -1)
Conditions in all cases: compound concentration: 200 uM; treatment time: 3 h
USP9X = USP9X (UniProt Q93008)
Procedure, shortened: (§1)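 In triplicate, 495 µg of HEK293T lysate per sample was incubated with fragment at 200 µM or vehicle for 3 h. Biotin-Ahx-Ub-VS was then added to 0.5 µM final for 1 h, and labelled DUBs were captured with NeutrAvidin, digested with LysC and trypsin, and measured by diaPASEF LC-MS/MS. Data are average log2 fragment/vehicle ratios by unpaired t-test from global-median-normalised Spectronaut label-free quantities, restricted to proteins with ≥2 unique peptides.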

UniProt O00487 = target: UniProt O00487
Procedure, shortened: as §1

UniProt O00507 = target: UniProt O00507
Procedure, shortened: as §1

UniProt P51784 = target: UniProt P51784
Procedure, shortened: as §1

UniProt Q5T2D3 = target: T1, UniProt Q5T2D3
T1 sequence (whole entry): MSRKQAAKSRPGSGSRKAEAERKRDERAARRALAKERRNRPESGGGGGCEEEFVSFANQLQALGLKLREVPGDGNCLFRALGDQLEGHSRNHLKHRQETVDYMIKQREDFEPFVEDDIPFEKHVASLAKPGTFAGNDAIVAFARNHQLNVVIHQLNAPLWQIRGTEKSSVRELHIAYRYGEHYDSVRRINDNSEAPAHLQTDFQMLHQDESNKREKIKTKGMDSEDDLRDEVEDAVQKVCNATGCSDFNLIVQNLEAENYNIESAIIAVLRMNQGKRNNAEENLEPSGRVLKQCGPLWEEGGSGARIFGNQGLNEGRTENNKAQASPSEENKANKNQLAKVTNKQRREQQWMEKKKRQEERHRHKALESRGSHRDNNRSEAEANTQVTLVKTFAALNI
Procedure, shortened: as §1

UniProt Q8TE49 = target: T2, UniProt Q8TE49
T2 sequence (whole entry): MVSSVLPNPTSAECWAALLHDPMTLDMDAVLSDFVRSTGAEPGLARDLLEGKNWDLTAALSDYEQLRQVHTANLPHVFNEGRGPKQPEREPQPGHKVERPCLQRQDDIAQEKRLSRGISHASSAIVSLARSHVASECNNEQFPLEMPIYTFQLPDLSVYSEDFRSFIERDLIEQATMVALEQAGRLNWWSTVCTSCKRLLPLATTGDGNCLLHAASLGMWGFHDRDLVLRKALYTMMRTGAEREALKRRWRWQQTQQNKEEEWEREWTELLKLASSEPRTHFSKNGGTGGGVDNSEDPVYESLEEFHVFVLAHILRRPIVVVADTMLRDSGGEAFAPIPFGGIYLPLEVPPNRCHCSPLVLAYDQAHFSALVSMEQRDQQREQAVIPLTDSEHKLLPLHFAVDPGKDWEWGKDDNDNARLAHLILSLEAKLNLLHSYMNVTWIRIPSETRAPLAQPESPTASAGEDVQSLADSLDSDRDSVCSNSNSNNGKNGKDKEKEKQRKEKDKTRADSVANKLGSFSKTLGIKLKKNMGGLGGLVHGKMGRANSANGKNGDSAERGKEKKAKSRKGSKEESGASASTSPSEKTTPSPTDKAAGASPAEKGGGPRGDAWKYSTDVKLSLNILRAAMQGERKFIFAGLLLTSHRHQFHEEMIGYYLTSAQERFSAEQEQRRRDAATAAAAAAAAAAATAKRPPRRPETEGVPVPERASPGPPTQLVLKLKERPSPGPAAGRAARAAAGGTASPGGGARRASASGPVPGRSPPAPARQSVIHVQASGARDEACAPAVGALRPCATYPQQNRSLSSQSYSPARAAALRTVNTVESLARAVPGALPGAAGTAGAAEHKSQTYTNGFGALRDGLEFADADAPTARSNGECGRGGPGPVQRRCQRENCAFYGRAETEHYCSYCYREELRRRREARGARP
Procedure, shortened: as §1

UniProt Q9P2H5 = target: T3, UniProt Q9P2H5
T3 sequence (whole entry): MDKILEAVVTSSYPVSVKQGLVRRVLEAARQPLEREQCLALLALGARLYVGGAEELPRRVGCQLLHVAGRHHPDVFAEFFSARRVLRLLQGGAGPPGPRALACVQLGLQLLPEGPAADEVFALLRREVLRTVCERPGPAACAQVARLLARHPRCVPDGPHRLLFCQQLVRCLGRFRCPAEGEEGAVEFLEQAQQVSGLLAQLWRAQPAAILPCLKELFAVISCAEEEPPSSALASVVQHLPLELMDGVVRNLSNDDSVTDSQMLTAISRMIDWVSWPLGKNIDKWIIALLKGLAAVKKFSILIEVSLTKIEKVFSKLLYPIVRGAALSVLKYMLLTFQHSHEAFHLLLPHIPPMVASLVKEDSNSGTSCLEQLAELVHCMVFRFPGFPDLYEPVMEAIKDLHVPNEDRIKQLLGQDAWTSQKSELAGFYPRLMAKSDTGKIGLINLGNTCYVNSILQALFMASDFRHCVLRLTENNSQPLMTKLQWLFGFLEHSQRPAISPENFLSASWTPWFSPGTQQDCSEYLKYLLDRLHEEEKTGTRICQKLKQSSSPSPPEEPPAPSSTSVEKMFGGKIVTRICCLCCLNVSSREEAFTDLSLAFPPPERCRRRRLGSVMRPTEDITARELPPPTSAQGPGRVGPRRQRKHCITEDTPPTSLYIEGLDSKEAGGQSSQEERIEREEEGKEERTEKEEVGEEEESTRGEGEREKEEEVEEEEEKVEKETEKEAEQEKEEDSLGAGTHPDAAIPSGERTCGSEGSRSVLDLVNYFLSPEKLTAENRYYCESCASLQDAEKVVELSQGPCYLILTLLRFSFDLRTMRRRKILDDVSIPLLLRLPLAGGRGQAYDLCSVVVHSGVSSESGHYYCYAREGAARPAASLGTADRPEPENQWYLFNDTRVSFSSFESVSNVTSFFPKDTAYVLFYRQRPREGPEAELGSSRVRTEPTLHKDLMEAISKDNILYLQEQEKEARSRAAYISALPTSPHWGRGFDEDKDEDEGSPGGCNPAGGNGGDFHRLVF
Procedure, shortened: as §1

UniProt Q9UGI0 = target: T4, UniProt Q9UGI0
T4 sequence (whole entry): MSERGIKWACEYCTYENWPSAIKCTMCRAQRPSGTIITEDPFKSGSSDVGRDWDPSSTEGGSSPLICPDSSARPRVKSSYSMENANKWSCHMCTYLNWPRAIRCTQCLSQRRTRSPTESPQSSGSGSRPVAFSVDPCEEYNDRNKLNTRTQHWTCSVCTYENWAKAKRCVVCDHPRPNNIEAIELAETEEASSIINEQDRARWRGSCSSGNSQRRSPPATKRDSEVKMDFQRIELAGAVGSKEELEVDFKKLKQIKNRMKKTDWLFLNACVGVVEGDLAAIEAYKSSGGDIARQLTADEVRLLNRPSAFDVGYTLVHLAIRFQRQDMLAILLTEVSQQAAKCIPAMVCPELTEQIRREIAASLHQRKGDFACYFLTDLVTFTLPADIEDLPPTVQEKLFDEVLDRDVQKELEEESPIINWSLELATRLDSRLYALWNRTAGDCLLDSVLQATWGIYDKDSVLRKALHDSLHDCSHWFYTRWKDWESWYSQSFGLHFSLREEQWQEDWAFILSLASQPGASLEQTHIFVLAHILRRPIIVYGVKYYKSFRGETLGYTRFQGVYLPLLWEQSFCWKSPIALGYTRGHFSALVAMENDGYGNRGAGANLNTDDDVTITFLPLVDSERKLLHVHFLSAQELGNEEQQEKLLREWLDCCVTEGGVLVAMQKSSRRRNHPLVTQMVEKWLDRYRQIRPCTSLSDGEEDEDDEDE
Procedure, shortened: as §1

YOD1 = target: T5, YOD1 (UniProt Q5VVQ6)
T5 sequence (whole entry): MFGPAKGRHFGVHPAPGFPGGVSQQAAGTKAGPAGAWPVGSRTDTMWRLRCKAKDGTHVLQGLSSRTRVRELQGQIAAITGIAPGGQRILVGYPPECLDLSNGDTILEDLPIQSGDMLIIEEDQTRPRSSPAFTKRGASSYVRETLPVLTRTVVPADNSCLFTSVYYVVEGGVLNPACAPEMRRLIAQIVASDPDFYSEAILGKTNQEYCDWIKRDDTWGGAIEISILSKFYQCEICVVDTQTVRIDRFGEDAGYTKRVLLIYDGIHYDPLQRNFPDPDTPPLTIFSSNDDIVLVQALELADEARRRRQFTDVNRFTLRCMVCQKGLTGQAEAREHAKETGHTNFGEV
Procedure, shortened: as §1

Measured: log2 ratio of Biotin-Ahx-Ub-VS probe labelling

Sequence of UniProt O00507 (O00507 whole entry): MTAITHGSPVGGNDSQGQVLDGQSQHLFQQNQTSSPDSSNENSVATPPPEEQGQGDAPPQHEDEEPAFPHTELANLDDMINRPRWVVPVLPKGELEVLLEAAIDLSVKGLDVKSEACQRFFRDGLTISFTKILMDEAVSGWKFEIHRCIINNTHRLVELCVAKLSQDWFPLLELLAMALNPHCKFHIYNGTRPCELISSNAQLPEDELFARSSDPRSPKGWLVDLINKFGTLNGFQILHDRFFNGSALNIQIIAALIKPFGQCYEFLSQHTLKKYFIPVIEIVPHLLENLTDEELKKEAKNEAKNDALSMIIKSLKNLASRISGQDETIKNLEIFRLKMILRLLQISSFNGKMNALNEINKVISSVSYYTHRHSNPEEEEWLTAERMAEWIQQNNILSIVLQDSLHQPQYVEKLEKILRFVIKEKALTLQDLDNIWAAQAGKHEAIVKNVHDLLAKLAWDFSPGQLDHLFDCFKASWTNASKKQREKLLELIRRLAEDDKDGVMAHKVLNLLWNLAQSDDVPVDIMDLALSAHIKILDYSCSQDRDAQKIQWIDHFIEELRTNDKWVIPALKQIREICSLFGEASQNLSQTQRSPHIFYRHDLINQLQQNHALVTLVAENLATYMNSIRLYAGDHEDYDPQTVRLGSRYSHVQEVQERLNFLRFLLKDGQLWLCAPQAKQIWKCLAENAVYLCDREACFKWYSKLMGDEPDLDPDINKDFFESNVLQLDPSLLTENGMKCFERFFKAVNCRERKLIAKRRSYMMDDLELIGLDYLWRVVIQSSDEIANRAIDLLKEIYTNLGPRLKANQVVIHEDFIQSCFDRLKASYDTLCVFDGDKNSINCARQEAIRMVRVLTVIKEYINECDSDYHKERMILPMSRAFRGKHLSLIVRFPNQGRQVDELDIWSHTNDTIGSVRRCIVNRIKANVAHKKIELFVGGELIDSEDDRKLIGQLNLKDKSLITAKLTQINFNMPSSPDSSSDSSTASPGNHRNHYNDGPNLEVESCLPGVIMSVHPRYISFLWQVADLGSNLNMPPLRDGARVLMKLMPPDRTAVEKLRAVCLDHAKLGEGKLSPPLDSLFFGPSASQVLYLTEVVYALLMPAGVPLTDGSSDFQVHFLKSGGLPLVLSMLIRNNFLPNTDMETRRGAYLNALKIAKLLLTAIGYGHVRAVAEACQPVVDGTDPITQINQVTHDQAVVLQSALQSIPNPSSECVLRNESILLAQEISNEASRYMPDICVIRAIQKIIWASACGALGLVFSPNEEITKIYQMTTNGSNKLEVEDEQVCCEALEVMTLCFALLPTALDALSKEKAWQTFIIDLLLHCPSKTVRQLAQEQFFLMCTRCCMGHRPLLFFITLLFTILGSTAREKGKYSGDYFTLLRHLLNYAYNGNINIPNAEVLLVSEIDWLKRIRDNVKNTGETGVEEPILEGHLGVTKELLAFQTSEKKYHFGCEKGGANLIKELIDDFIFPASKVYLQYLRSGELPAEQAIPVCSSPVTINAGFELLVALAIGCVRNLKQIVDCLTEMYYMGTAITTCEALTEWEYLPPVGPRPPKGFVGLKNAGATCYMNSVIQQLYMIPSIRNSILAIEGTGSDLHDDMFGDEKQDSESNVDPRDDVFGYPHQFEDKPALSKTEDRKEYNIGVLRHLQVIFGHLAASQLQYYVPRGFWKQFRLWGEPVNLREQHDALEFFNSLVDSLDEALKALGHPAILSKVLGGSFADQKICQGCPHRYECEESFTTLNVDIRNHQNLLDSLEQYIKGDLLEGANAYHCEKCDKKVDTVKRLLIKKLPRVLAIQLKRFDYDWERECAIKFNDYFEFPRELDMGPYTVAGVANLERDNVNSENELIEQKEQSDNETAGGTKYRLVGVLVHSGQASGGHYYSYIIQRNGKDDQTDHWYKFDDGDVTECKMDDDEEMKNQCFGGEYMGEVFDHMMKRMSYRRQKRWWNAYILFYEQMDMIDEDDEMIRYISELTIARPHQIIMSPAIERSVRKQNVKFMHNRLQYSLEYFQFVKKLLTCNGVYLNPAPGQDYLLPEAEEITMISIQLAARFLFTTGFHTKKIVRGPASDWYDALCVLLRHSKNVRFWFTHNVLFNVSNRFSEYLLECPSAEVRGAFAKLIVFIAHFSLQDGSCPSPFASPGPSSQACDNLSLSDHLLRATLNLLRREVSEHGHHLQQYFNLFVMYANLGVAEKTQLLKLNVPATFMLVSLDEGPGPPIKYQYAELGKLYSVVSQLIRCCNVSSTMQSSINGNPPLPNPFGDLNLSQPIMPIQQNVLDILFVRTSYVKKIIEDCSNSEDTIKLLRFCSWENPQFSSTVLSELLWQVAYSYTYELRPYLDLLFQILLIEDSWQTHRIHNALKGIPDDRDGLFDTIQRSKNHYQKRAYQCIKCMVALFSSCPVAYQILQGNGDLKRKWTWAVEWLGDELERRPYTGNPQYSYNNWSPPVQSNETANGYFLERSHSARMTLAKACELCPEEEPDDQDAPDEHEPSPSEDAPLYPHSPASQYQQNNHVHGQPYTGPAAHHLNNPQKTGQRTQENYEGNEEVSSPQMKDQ
Sequence of USP9X (Q93008 whole entry, the tested form may be a part): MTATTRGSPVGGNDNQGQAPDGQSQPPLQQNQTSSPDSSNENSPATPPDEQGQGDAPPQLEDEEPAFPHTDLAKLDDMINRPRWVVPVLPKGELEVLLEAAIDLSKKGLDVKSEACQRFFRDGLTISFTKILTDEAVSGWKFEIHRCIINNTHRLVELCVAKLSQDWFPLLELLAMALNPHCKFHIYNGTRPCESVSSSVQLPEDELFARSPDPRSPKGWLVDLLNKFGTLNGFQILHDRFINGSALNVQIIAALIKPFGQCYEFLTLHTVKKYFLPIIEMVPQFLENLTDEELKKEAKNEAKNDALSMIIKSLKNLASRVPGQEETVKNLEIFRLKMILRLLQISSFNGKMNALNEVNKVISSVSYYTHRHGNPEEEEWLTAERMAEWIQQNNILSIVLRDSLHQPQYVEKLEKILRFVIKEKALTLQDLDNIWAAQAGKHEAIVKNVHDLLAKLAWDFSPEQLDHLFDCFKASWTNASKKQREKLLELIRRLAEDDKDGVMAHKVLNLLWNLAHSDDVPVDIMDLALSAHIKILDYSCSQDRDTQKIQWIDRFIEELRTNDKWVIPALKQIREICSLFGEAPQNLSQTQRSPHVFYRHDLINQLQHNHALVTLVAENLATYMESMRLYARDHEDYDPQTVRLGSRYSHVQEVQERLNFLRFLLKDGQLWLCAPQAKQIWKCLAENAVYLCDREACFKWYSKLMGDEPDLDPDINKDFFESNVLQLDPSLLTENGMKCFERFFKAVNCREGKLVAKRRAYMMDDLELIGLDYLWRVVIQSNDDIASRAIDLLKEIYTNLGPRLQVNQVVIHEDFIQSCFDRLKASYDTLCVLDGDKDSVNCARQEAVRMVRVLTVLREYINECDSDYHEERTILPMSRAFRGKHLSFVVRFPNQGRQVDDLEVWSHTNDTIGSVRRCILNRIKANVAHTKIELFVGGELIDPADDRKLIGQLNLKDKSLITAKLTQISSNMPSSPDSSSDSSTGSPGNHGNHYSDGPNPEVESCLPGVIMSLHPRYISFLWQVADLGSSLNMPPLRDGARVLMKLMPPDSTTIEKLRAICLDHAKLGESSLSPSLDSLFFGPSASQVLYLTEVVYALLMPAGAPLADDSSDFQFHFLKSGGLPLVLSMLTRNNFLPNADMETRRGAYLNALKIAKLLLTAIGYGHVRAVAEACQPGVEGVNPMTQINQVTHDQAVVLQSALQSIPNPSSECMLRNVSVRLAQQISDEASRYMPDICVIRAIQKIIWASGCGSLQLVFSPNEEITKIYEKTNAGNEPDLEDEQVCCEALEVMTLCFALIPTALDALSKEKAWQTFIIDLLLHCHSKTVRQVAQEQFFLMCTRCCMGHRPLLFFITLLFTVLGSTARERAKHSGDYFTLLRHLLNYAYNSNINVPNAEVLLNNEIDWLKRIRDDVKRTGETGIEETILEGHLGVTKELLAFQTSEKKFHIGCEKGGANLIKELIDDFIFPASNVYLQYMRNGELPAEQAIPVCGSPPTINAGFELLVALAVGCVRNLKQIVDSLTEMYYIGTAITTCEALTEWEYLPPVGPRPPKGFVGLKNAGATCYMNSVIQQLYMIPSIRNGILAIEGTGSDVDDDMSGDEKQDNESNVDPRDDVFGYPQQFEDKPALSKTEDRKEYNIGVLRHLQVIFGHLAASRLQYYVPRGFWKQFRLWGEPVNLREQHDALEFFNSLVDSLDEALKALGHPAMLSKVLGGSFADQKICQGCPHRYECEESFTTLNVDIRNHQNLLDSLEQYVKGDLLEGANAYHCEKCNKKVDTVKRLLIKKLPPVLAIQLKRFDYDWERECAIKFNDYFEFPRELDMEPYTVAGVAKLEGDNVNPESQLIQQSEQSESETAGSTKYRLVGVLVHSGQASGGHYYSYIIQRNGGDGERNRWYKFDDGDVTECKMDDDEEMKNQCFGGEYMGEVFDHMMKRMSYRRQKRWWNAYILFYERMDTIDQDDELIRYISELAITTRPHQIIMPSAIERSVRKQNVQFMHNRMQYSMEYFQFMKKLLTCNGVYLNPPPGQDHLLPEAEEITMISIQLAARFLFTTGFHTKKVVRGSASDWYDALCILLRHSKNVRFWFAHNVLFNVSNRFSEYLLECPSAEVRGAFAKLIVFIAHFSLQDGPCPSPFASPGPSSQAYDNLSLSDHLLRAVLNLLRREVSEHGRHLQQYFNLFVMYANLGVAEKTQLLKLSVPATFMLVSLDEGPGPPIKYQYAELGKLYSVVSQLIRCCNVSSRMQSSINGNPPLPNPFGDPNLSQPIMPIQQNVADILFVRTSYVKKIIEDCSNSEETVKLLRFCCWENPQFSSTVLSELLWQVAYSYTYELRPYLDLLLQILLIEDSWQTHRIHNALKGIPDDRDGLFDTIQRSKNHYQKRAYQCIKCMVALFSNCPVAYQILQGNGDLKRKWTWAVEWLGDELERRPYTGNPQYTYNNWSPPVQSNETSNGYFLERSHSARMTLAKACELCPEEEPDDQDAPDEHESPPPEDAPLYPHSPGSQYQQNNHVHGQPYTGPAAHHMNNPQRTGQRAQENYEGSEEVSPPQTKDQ

O=C(CCl)NC1CCC(C(F)(F)F)CC1 (centres undefined)
inactive: USP9X -0.178 | UniProt O00487 -0.185 | UniProt O00507 -0.728 | UniProt P51784 0.104 | UniProt Q5T2D3 -0.211 | UniProt Q8TE49 -0.706 | UniProt Q9P2H5 0.159 | UniProt Q9UGI0 -0.54 | YOD1 -0.348
